In PubChem BioAssay one finds composite z-score and z-score data, which are given here for 14 compounds.

The source made the active and inactive calls.

Experiment [1] concerns PRMT1 (protein arginine N-methyltransferase 1). The experiment can be described thus: PRMT1 binders on small-molecule microarrays, primary screen, biochemical, small-molecule microarray, 635 nm fluorescence (AID 1088).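 Note: binding of Prmt1 protein to compounds spotted on small-molecule microarray slides.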 To be noted: small-molecule microarray binding, higher = more signal.
The nature of experiment [2]: yeast growth modulation, basal conditions, primary screen, YJM789 clinical isolate, OD600, 24 h (AID 1089).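 Note: growth of clinical yeast isolate S. cerevisiae YJM 789 seeded 1000 cells per well; test concentration not given here.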 The settings on record: S. cerevisiae YJM789 growth, higher = more signal, called active from +8 up or from −8 down.
Experiment [3] can be described thus: fission yeast growth modulation, primary screen, strain 972, OD600, 24 h, no modulator (AID 1090).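 Note: basal condition with compound alone and no growth modifier present; test concentration not given here.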 The settings on record: S. pombe 972 growth, higher = more signal, called active from +8 up or from −8 down.
The nature of experiment [4]: S. cerevisiae growth modulation with rapamycin, primary screen, strain BY4716, OD600, 96 h (AID 1091). Note: test concentration not given here. The settings on record: higher = more signal, called active from +8 up or from −8 down.
Experiment [5] deals with Torsin-1A-interacting protein 2 (Homo sapiens) (UniProt Q8NFQ8). The experiment can be described thus: LULL1 binders on small-molecule microarray, primary screen, cell lysate, human LULL1 lysate, 635/667 nm fluorescence (AID 1092).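 Note: probe is lysate of COS7 cells overexpressing human LULL1; score merges per-feature 667 nm fluorescence with signal-to-noise.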 The settings on record: hLULL1 lysate binding, 635 nm fluorescence, higher = more signal.
Sequence of Torsin-1A-interacting protein 2 (Homo sapiens) (Q8NFQ8 whole entry, looked up): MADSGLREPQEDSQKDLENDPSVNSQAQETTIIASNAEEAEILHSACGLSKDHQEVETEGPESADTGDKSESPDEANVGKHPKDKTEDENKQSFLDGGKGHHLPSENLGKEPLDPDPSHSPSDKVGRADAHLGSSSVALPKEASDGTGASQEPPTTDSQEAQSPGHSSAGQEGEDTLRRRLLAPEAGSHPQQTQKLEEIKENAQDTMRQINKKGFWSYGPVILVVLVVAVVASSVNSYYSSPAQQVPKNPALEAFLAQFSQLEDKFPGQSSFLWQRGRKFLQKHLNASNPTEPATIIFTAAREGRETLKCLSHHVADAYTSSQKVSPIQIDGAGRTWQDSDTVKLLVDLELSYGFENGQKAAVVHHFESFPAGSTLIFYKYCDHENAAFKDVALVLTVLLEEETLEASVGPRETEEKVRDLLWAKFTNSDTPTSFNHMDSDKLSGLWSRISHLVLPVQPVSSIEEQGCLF
A short description of experiment [6]: E. coli growth modulation, two-sided OD650, primary screen, E. coli filamentation project, strain DRC41, 24 h (AID 1093).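 Note: MC1000 strain lacking acrAB efflux and sulA so SOS filamentation is blocked; test concentration not given here.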 The settings on record: OD650, 24 h, higher = more signal, called active from +8 up or from −8 down.
A short description of experiment [7]: small-molecule microarray binders of probe aLefty2, primary screen, biochemical, biotinylated probe, 635/667 nm fluorescence (AID 1094).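 Note: score merges spot fluorescence near 667 nm with spot signal-to-noise ratio.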 To be noted: higher = more signal.
The subject of experiment [8] is Noggin (protein binding on small-molecule microarray). In words: Noggin binders on small-molecule microarray, primary screen, biochemical, 635/667 nm fluorescence (AID 1095).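 Note: score merges 667 nm feature fluorescence with signal to noise over triplicate slides.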 To be noted: 635 nm fluorescence, higher = more signal.
Experiment [9] addresses Neurogenic locus notch homolog protein 3 (Homo sapiens) (UniProt Q9UM47). In words: NOTCH3 binders on small-molecule microarray, primary screen, biochemical, 635/667 nm fluorescence (AID 1096). To be noted: NOTCH3 binding, 635 nm fluorescence, higher = more signal.
Experiment [10] is described as follows: small-molecule microarray binders of probe aEGFR, primary screen, biochemical, biotinylated probe, 635/667 nm fluorescence (AID 1097).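 Note: probe is a biotinylated anti-EGFR antibody binding compounds printed on slides; score combines fluorescence near 667 nm and signal to noise of each spot.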 To be noted: higher = more signal.

Sequence of Neurogenic locus notch homolog protein 3 (Homo sapiens) (Q9UM47 whole entry, looked up): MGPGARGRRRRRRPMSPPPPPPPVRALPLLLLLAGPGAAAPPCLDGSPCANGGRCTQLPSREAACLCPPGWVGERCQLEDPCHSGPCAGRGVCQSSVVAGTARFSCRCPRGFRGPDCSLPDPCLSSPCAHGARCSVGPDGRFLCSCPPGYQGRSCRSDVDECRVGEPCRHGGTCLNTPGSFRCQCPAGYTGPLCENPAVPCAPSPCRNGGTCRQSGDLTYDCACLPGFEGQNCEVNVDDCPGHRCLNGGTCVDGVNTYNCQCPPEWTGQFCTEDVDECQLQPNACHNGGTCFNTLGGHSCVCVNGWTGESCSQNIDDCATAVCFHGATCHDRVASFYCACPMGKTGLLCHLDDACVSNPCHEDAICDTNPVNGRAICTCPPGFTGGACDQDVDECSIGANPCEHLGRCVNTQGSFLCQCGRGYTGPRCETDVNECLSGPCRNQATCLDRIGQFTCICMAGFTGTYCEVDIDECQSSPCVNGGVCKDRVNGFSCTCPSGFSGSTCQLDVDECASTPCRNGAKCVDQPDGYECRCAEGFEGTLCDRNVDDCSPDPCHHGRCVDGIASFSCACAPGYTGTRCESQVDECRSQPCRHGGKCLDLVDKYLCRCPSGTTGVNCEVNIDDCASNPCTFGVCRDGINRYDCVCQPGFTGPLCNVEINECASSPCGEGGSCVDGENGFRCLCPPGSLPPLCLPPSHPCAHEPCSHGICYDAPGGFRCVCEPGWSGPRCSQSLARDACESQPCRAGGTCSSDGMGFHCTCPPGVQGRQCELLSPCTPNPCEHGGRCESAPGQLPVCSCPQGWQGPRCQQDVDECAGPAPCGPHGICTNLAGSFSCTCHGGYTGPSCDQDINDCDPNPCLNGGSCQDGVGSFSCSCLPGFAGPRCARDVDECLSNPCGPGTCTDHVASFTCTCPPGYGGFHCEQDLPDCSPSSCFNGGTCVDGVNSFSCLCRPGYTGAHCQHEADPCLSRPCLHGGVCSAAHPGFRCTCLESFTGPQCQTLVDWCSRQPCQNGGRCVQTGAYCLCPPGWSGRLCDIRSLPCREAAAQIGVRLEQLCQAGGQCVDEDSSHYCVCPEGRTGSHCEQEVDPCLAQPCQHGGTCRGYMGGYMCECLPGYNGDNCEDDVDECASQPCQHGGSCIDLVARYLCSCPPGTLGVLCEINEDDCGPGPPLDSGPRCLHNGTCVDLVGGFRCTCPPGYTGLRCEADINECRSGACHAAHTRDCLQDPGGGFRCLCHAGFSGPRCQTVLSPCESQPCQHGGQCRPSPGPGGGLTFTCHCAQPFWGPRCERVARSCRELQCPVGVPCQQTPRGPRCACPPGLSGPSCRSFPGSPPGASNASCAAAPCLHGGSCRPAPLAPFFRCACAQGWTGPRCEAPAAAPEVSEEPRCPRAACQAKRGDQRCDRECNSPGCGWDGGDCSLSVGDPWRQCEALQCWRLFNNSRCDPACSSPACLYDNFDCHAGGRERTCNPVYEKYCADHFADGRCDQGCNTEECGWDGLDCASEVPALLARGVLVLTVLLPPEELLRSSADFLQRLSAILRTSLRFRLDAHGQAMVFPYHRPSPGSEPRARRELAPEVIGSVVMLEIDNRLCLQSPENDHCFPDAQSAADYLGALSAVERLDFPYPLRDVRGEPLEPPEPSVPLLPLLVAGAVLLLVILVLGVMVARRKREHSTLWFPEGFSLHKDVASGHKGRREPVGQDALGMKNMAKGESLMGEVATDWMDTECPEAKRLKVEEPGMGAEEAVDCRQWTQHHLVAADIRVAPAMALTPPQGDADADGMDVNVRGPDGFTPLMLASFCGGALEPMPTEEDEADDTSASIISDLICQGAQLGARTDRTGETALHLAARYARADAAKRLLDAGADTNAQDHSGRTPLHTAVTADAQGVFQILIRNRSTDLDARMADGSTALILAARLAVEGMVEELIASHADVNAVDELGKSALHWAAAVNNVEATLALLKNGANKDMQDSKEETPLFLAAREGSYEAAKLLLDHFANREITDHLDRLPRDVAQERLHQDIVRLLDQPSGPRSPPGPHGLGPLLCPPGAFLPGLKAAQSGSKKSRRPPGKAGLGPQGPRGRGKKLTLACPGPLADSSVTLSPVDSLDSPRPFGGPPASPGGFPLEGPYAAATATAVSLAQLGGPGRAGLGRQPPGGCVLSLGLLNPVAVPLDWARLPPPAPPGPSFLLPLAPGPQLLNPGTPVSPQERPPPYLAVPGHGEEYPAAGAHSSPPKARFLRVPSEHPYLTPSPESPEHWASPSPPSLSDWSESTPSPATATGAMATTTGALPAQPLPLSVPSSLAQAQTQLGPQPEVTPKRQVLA

In the case of `C=CCC(OC(C)=O)[C@@H]1[C@@H](N(Cc2cccc3ccccc23)C(=O)c2ccc(-c3ccccc3)cc2)c2cc(OCCCO)ccc2N1C(=O)c1ccc(-c2ccccc2)cc1` (stereo not given in full), the composite z-score in experiment [1] was -0.0425; in experiment [5], 0.549; in experiment [7], -0.0179; in experiment [8], -0.63; in experiment [9], -0.234; in experiment [10] it was -0.106. The z-score in experiment [2] is -1.05 (inactive); in [3], -0.0057 (inactive); in experiment [4], -0.415 (inactive); in experiment [6], -1.02 (inactive).

Regarding `COc1ccc(C#Cc2ccc3c(c2)[C@]2(C(=O)N3)[C@H](c3ccc(OCCO)cc3)N3[C@H](c4ccccc4)[C@H](c4ccccc4)OC(=O)[C@H]3[C@@H]2C(=O)N2CCc3cc(OC)c(OC)cc3C2)cc1`, the composite z-score in experiment [1] was 1.55; in [5] it was 2.81; in [7], -0.209; in [8], 0.784; in experiment [9], 1.12; in experiment [10], 0.481. Further, the z-score in [2] is 2.27 (inactive); in experiment [3] it was 1.94 (inactive); in [4], 4.57 (inactive); in experiment [6], 0.0933 (inactive).

For `CCCC=C(CCC)[C@@H](NS(=O)(=O)c1cccc2cccnc12)c1ccc(-c2ccccc2)cc1`, the composite z-score came to 1.55 in [1]; 3.61 in [5]; 0.104 in experiment [7]; 1.07 in experiment [8]; 1.06 in experiment [9]; 0.06 in experiment [10]. Moreover, the z-score in experiment [2] is -0.221 (inactive); in experiment [3] it was 0.114 (inactive); in experiment [4], 0.638 (inactive); in [6], -0.701 (inactive).

As to `CC(C)C(=C=CC[C@@H](O)c1cccc(OCCO)c1)C[C@@H](O)COCc1ccccc1`, the composite z-score is 0.566 in experiment [1]; 0.493 in experiment [5]; -0.133 in experiment [7]; 0.573 in experiment [8]; 0.541 in experiment [9]; -0.203 in [10]. In addition, the z-score is -0.978 (inactive) in [2], -1.55 (inactive) in [3], -0.845 (inactive) in experiment [4] and 1.61 (inactive) in experiment [6].

On to `COc1ccc(C#Cc2ccc3c(c2)[C@]2(C(=O)N3)[C@H](C(=O)N3CCCCCCC3)[C@H]3C(=O)O[C@H](c4ccccc4)[C@H](c4ccccc4)N3[C@@H]2c2ccc(O)cc2)cc1`, for which the composite z-score in experiment [1] amounted to 1.56; in experiment [5], 3.12; in experiment [7] it was 1; in [8], 0.719; in experiment [9] it was 1.1; in [10] it was 0.426. Moreover, the z-score in experiment [2] was -0.0118 (inactive); in experiment [3], 0.0345 (inactive); in experiment [4] it was 0.595 (inactive); in experiment [6], 0.209 (inactive).

As to `CN1C(=O)C2C(C1=O)C1C=C(CCCO)C2C(c2cccs2)N1Cc1cc2c(cc1Br)OCO2` (stereo not given), the composite z-score in experiment [1] is 1.54; in experiment [5], 3.41; in experiment [7], 0.0923; in experiment [8], 0.639; in experiment [9], 1.03; in [10] it was 0.095. Also, the z-score was -0.653 (inactive) in experiment [2], -1.25 (inactive) in [3], -0.631 (inactive) in [4] and 1.12 (inactive) in [6].

As to `COCCOC(=O)N1C(=O)[C@@]2(c3cc(C#Cc4ccc(OC)cc4)ccc31)[C@H](c1ccc(OCCO)cc1)N1[C@H](c3ccccc3)[C@H](c3ccccc3)OC(=O)[C@H]1[C@@H]2C(=O)Nc1nc2ccccc2s1`, the composite z-score in [1] is 1.14; in experiment [5], 2.2; in experiment [7], 0.188; in experiment [8], 0.55; in experiment [9], 0.95; in experiment [10], -0.0437. In addition, the z-score is 1.77 (inactive) in [2], 1.43 (inactive) in experiment [3], 1.96 (inactive) in experiment [4] and 1.82 (inactive) in experiment [6].

Consider `CCC(CC)C(O)C1C=CC2C(=O)N(c3ccccc3)C(=O)C2N1Nc1ccc([N+](=O)[O-])cc1` (stereo not given), for which the composite z-score in experiment [1] was found to be 1.53; in [5] it was 3; in experiment [7], 0.323; in experiment [8], 0.0809; in [9], 1.07; in [10], 0.277. For the same compound, the z-score in experiment [2] is -0.255 (inactive); in experiment [3], 1.27 (inactive); in [4], 1.28 (inactive); in experiment [6], -0.27 (inactive).

Turning to `Cc1cccc([C@H]2C[C@H]3C(I)=C[C@@H]2C(=O)[C@]32CO2)c1`, the composite z-score in experiment [1] is -0.614; in experiment [5] it was -0.842; in experiment [7] it was 0.0735; in experiment [8] it was 0.461; in [9] it was -0.0085; in experiment [10], -0.108. Further, the z-score is -2.5 (inactive) in [2], -20.2 (active) in experiment [3], -2.15 (inactive) in experiment [4] and -0.2 (inactive) in [6].

On to `Cc1ccc(S[C@]2(C(=O)NCc3ccccc3)CC(=O)N(Cc3cc(C(F)(F)F)cc(C(F)(F)F)c3)[C@@H]2c2ccc(CO)cc2I)cc1`, for which the composite z-score was -0.455 in experiment [1]; 0.742 in experiment [5]; 0.01 in [7]; -1.71 in [8]; -1.93 in experiment [9]; -0.3 in experiment [10]. The z-score was 0.269 (inactive) in [2], -2.56 (inactive) in experiment [3], 0.49 (inactive) in [4] and -0.607 (inactive) in experiment [6].

In the case of `COC(=O)C(CC#Cc1ccc2c(c1)[C@]1(C(=O)N2)[C@H](c2ccc(OCCO)cc2)N2[C@H](c3ccccc3)[C@H](c3ccccc3)OC(=O)[C@H]2[C@@H]1C(=O)N1CCN(c2ncccn2)CC1)C(=O)OC`, the composite z-score was found to be 1.55 in experiment [1]; 2.31 in experiment [5]; 0.0971 in experiment [7]; 1.36 in experiment [8]; 1.05 in [9]; 0.153 in [10]. Moreover, the z-score in experiment [2] is 0.722 (inactive); in experiment [3] it was 1.82 (inactive); in [4] it was 3.83 (inactive); in experiment [6], -0.0711 (inactive).

As for `COc1cc(C(O)C2C=CC3C(=O)N(Cc4ccccc4)C(=O)C3N2n2cnnc2)cc(OC)c1OC` (stereo not given), the composite z-score was 0.932 in experiment [1]; 1.36 in experiment [5]; 0.327 in [7]; -0.127 in experiment [8]; 0.626 in experiment [9]; 0.298 in [10]. The z-score in [2] was -1.3 (inactive); in experiment [3], -0.519 (inactive); in experiment [4], -1.22 (inactive); in experiment [6] it was 0.582 (inactive).

With `COc1ccc(C(=O)Nc2cccc(CN3C(=O)[C@@]4(O[C@@H](CC(=O)N(CCO)Cc5ccccc5)[C@H]([Si](C)(C)c5ccc(OC)cc5)[C@H]4C)c4ccccc43)c2)cc1`, the composite z-score is 0.931 in [1]; 1.94 in experiment [5]; -0.175 in [7]; 0.8 in experiment [8]; 0.487 in experiment [9]; -0.201 in experiment [10]. The z-score in experiment [2] was -1.42 (inactive); in experiment [3], -0.9 (inactive); in experiment [4] it was 2.85 (inactive); in experiment [6], 0.904 (inactive).

Take `O=c1cccc(-c2ccc(F)cc2)o1`: the composite z-score in experiment [1] is 0.777; in experiment [5], -0.326; in [7], -0.0591; in experiment [8] it was 0.245; in experiment [9] it was 0.784; in experiment [10] it was 0.132. The z-score in experiment [2] was -1.28 (inactive); in experiment [3], -0.0295 (inactive); in experiment [4] it was -0.313 (inactive); in [6] it was -0.428 (inactive).
